Assay outcomes deposited in PubChem BioAssay by National Center for Advancing Translational Sciences (NCATS).
AID923 = qHTS Assay for Allosteric/Competitive Inhibitors of Caspase-1: Spectroscopic Profiling in AFC Spectral Region | compound fluorescence, AFC spectral region (405/520 nm) | Potency, µM (doses to about 57.5 µM), without a hit: at the highest dose fluorescence increase, hits mostly activators | hit rate 1.1% among 75,000 | AID 923, 2007; note: potency is the fitted concentration of half-maximal effect; 0% is about no effect
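Titrations up to 57 uM read every 20 sec for 3 min (405/520 nm) with 50 nM caspase 1 and 5 uM Ac-WEHD-AFC, pH 7.5 HEPES buffer. Fluorescence-vs-time intercept gave baseline, scaled against on-plate AFC standard.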
4-MU autofl = compound fluoresces in the 4-MU spectral region. compound autofluorescence, 340/450 nm, 4-MU equivalents; active compounds read high. max dye-equivalent concentration, M. hit rate 11% among 59,000. AID 589; in the data active = max dye-equivalent concentration above about 10 nM; inconclusive = mostly about 1.1 nM to 9.6 nM
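Compounds in 100 mM Tris, pH 8.0, sat 15 min at room temperature before fluorescence was read at 340 nm excitation/450 nm emission; a per-plate six-point 4-MU standard curve converted signals to dye-equivalent concentration at each compound concentration.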
CRE Fsk mod = modulators of forskolin-stimulated CRE signaling in CHO cells; Potency, µM (titrated, usually from 38.2 µM), without a hit: at the top dose activity change, negative = inhibition, hits mostly activators; CHO CRE-bla reporter (cAMP response element driving beta-lactamase), forskolin EC10, beta-lactamase ratio; hit rate 2.5% among 71,000; AID 662; active = well fitted activation curve with a large enough effect in the signal ratio, with a control signal flat, not every such curve was filed as active; inconclusive = small, poorly fitted or top-dose-only effect, or effect the other way, or a change in a side signal; the % refers to the signal ratio; note: potency is the fitted concentration of half-maximal effect; % of control where 0% means no effect
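Cells were plated overnight at 37 °C, exposed to compound titrations plus EC10 NKH 477 for 3 h, then given CCF4 dye for 2 h at room temperature. Blue/green (460/530 nm) ratio was converted to %Activity and AC50 values calculated.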
HSD17B inh = HSD17B dehydrogenase inhibition; Potency, µM (doses to about 57.1 µM), for inactives: top-dose activity change, negative = inhibition, most hits filed as inhibitors; recombinant HSD17B10, NADH fluorescence kinetic; hit rate 7.6% among 75,000; AID 893; Q99714;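 note: the protocol describes HADH2 (HSD17B10) and not the HSD17B4 of the title; potency is the fitted concentration of half-maximal effect; % is set by controls: 0 for no effect and ±100 for the full control effect; nearly all actives have a fitted effect of over 70% in size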
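20 nM HADH2, pH 9.0 Tris/Tween; cpd preinc 15 min RT; start w/ 1 mM NAD+ + 90 uM b-hydroxybutyryl-CoA; kinetic fluor ex360/em450 q30s x 4 min; delta last-first.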
A350 fluor = compound fluoresces in the Alexa 350 spectral region | hit rate 11% among 59,000 | Compound autofluorescence, 340/450 nm, Alexa 350 dye-equivalents; active compounds read high | max dye-equivalent concentration, M; in the data active = max dye-equivalent concentration above about 10 nM; inconclusive = mostly about 1.1 nM to 9.6 nM
HADH2 inh = inhibitors of human HADH2 dehydrogenase. Q99714. recombinant HADH2, NADH fluorescence, beta-hydroxybutyryl-CoA. Potency, µM (titrated, usually from 57.1 µM), inactives show at the highest dose activity change, negative = inhibition, most hits filed as inhibitors. hit rate 3.4% among 73,000; note: potency is the fitted concentration of half-maximal effect; % is set by controls: 0 for no effect and ±100 for the full control effect; nearly all actives have a fitted effect of over 60% in size
Target sequence (Q99714 whole entry, looked up, one chain of several): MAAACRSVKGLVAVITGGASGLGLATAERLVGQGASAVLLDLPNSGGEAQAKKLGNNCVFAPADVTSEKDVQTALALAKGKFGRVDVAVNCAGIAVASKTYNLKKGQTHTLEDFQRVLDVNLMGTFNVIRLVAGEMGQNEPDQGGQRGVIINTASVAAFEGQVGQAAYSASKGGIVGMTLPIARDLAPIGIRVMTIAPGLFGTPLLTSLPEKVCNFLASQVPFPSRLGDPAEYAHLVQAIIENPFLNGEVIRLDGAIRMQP
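Read-out: 360 nm excitation, 450 nm emission, kinetic over 4 min. Conditions: His-tagged human HADH2 20 nM, pH 9.0 Tris with Tween-20, 1 mM NAD+, 90 uM beta-hydroxybutyryl-CoA.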
* marks the source's active call; other numbers are inactive results; i = inactive; ? = inconclusive; nt = no result given; [ ] = remark or other dose. In the library only some 14% were active in any assay of this set; here they are far more common. Unless noted, calls come from the whole dose curve; as a rule, active = well fitted curve in the direction sought with a large enough effect; inconclusive = small, poorly fitted or top-dose-only effect, or another doubt; inactive = no such curve, though single readings can be large; an effect the other way counts as inactive or inconclusive.

SMILES	AID923	4-MU autofl	CRE Fsk mod	HSD17B inh	A350 fluor	HADH2 inh
C[N+](C)(C)[C@H](Cc1c[nH]c(=S)[nH]1)C(=O)O	3%[11.5 µM]	i	10%[7.6 µM]	1%[11.4 µM]	i	2%[11.4 µM]
Cc1cc2c(SCc3ccccc3Cl)nc(N)nc2nc1C	0%[11.5 µM]	1.3e-07M*	19%[7.6 µM]	32%[11.4 µM]	1e-07M*	19%[11.4 µM]
CCC1=C2CC[C@H]3C(=O)NC(=O)[C@H]3[C@H]2[C@@]2(C)C(=NCC3CC3)OC(=O)N2C1=O	1%	nt	nt	-13%	nt	nt
O=C(c1ccco1)N1CCC2(CC1)CCN(c1ccccn1)CC2	1%	i	-16%	32µM*	i	-9%
O=C(NCCN1CCCCCC1)c1ccc(N2CCCC2=O)cc1	1%	1.9e-08M*	-27%	17%	1.8e-08M*	6%
COc1cc2cc(C(c3nnnn3C3CCCCC3)N(C)C3CCCCC3)c(=O)[nH]c2cc1OC (centres undefined)	2%	4.8e-08M*	13µM*	-29%	4.2e-08M*	-28%
O=C(Nc1ccc2c(c1)C(=O)N(C1CCCCC1)C2=O)C1CCCO1 (centres undefined)	1%	2e-07M*	?	25µM*	1.9e-07M*	25µM*
COc1ccc(NC(=O)c2ccc3c(c2)OCO3)cc1Cl	-2%	i	?	32µM*	i	7%
COc1ccc(CCC(=O)Nc2ccc(-c3noc(-c4ccc(OC)c(OC)c4)n3)cc2)cc1	1%	1e-08M*	?	6%	1.6e-08M*	6%
CN1CCc2ccccc2C1C1CCNCC1 (centres undefined)	0%	i	?	18%	i	17%
O=C(O)c1cc(Cl)cc(Cc2cc(Cl)cc(C(=O)O)c2O)c1O	-2%[11.5 µM]	i	-4%[7.6 µM]	2.5µM*	i	-16%[11.4 µM]
Nc1ccc(C(=O)OCc2nc3ccccc3[nH]2)cc1	1%	i	2%	-8%	i	-4%
Cc1nc2cc(-c3cccc(F)c3)nn2c(N2CCOCC2)c1C	-2%	i	2%	5%	i	9%
COc1ccccc1CNc1ncncc1-c1ccccc1CN(C)C	-2%	4.8e-08M*	1%	-2%	5.5e-08M*	8%
Cn1c(Cl)nc2ccccc21	-1%	i	-7%	-7%	i	-2%
N#Cc1cccc(-c2nccc(NCc3cccnc3)n2)c1	0%	i	?	?	i	12%
c1cncc(-c2nc(-n3ccnc3)c3ccccc3n2)c1	2%	i	?	1%	i	-4%
c1c2c(cc3sc(N4CCOCC4)nc13)OCO2	1%	i	8%	?	i	10µM*
COc1cc(OC)c(C2C3=C(CCCC3=O)Nc3nc4ccccc4n32)cc1OC (centres undefined)	0%	?	?	-17%	?	8%
Cc1ncc(COP(=O)(O)O)c(C)c1O	-1%[11.5 µM]	i	8%[7.6 µM]	-1%[11.4 µM]	i	9%[11.4 µM]
O=c1c2c3c(sc2nc2n1CCCCC2)CCCC3	-1%	nt	?	?	nt	10µM*
O=C(CS(=O)(=O)Cc1ccccc1)Nc1nc2c(s1)CCCC2	-1%	i	0%	10%	i	0%
CCOc1ccc(C)cc1S(=O)(=O)n1ccc(C)n1	-1%	8.6e-08M*	-6%	?	9.6e-08M*	-1%
Oc1cc(CN2COc3ccccc32)c(O)cc1CNC1CCCCC1	2%[11.5 µM]	?	?	1.6µM*	1.5e-08M*	1.6µM*
O=C(Nc1ccccc1N1CCCC1)c1ccco1	1%	i	-3%	1%	i	-11%
N#Cc1cn(-c2ccccc2)nc1-c1ccc2c(c1)OCCO2	0%	i	12%	20µM*	i	3%
